# FLuc inh-1 = inhibitors of firefly (Photinus pyralis) luciferase; P08659; purified P. pyralis luciferase, luminescence, biochemical; Potency, µM (top dose mostly 115 µM), most hits filed as inhibitors; 2.5% of 76,000 active; AID 1347043; note: % is set by controls: 0 for no effect and ±100 for the full control effect; nearly all actives have a fitted effect of over 65% in size
#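 Luminescence read by CCD imaging after purified firefly luciferase (10nM final) was added to substrate buffer holding 10uM D-luciferin and 10uM ATP, pH 7.5, pre-dosed with compound.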
# HEK293 tox = cytotoxic compounds in HEK 293 cells; 6.6% of 94,000 active; Potency, µM (top dose mostly 115 µM), for the others: at the top dose activity change, negative = cytotoxicity, actives largely listed as inhibitors; HEK 293 viability, ATP luminescence (CellTiter-Glo), 48-72 h; note: % is set by controls: 0 for no effect and ±100 for the full control effect; nearly all actives have a fitted effect of over 60% in size
#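 CellTiter-Glo luminescence (cellular ATP) was read after 48 or 72 hr of compound exposure at 37 degree Celsius. Cells were HEK 293 plated at 250 cells/well.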
# SNCA expr inhib = inhibitors of alpha-synuclein (SNCA) gene expression. HEK-293 SNCA-luciferase knock-in, luminescence, 24 h. Potency, µM (top dose mostly 57.2 µM), for inactives: at the highest dose activity change, negative = inhibition, most hits filed as inhibitors. 0.17% of 140,000 active;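 note: plate controls were DMSO cells for no effect and cell-free wells for full effect; nearly all actives have a fitted effect of over 45% in size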
# HEK293 viab = cell viability loss counter-screen | AID 1671193 | Potency, µM (highest dose often 57.1 µM), inactives show at the highest dose activity change, negative = cytotoxicity, usual class: cytotoxic | 0.12% of 150,000 active | HEK-293-SNCA-luc viability, GF-AFC fluorescence, 24 h;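 note: 0% = DMSO-treated cells and -100% = medium-only wells without cells; nearly all actives have a fitted effect of over 30% in size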
#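 HEK-293-SNCA-luc cells (1500/well) plated 24 h, then exposed 24 h to a dilution series; GF-AFC added 30 min at 37C, fluorescence 405/540 nm; normalised to medium-only and DMSO wells, Hill fit.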
# 3T3 cytotox = NIH 3T3 cell cytotoxicity | NIH 3T3 viability, CellTiter-Glo ATP luminescence, 48-72 h | Potency, µM (top dose mostly 96.7 µM), for inactives: at the top dose activity change, negative = cytotoxicity, hits mostly inhibitors | 4.3% of 94,000 active | AID 1345082; note: % is set by controls: 0 for no effect and ±100 for the full control effect; nearly all actives have a fitted effect of over 55% in size
#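 Mouse fibroblast NIH 3T3 cells, 400 per well, received compound via pintool and were incubated for 48 or 72 hr prior to CellTiter-Glo ATP luminescence measurement.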
# NPR1 antag = blocks ANP-stimulated signaling of human Npr1 receptor. P16066. HEK293 hNpr1 GloSensor cGMP, ANP-stimulated luminescence. Potency, µM (series often up to 46.3 µM), inactives show top-dose activity change, negative = inhibition, most hits filed as inhibitors. 1.6% of 76,000 active. AID 1347048; calls by dose curve; note: % is set by controls: 0 for no effect and ±100 for the full control effect; nearly all actives have a fitted effect of over 60% in size
# Target sequence (P16066 whole entry, looked up): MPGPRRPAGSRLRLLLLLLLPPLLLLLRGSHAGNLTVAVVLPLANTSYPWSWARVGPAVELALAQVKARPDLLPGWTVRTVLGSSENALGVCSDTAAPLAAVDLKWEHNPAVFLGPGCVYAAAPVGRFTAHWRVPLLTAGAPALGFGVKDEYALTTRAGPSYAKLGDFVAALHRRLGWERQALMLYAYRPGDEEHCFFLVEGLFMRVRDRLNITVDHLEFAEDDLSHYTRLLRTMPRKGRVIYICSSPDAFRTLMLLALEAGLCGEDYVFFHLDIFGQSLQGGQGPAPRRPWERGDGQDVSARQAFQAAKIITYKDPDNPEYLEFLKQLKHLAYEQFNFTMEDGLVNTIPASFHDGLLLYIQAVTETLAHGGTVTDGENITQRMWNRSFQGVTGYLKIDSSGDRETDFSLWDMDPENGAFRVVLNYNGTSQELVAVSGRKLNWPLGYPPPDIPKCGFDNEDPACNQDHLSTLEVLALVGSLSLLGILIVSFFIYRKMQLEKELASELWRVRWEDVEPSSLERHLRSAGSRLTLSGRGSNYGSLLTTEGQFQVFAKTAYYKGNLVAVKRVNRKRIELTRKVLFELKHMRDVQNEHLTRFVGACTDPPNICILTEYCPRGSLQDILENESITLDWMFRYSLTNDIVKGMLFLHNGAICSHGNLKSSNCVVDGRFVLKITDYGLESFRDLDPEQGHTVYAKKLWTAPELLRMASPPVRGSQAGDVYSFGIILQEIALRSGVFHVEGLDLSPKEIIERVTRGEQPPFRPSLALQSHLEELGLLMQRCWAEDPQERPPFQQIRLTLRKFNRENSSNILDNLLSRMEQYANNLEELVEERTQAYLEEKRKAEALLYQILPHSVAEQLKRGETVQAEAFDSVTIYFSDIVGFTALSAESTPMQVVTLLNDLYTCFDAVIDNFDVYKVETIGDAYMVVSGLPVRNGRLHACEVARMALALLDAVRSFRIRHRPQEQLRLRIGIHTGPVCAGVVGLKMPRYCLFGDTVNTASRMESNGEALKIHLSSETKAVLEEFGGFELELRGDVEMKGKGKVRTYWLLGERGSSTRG
#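 Compound pre-incubated 30 min at room temperature on GloSensor-loaded HEK293 cells stably carrying hNpr1 and the pGS-40F cGMP biosensor. Stimulation uses hNppA at 0.1 nM final; luminescence is taken at baseline and 20 min post-agonist.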
# FLuc SDR -ATP = binders stabilizing firefly luciferase, without ATP | Purified FLuc-C-HiBiT, Nano-Glo HiBiT luminescence, no ATP | 7.8% of 1,300 active | AID 1963318 | Potency, µM (series often up to 32.7 µM), for inactives: top-dose activation (signal gain), usual class: activators | shares compounds with FLuc inh-1; note: nearly all actives have a fitted effect of over 55% in size
# FLuc SDR ATP = binders stabilizing firefly luciferase, plus ATP. purified FLuc-C-HiBiT + ATP, HiBiT complementation luminescence. 8.7% of 1,300 active. Potency, µM (doses to about 32.7 µM), for inactives: at the highest dose activation (gain of signal), usual class: activators. shares compounds with FLuc inh-1;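 note: signal reports ligand binding via conformational change of the enzyme rather than luciferase catalysis; % of control where 0% means no effect; nearly all actives have a fitted effect of over 55% in size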
# FLuc inh-2 = inhibitors of firefly luciferase enzymatic activity; 42% of 1,300 active; purified FLuc-C-HiBiT enzyme, luciferin luminescence; Potency, µM (top dose mostly 32.7 µM), inactives show top-dose activity change, negative = inhibition, most hits filed as inhibitors; AID 1963320; shares compounds with FLuc inh-1; note: % is set by controls: 0 for no effect and ±100 for the full control effect; nearly all actives have a fitted effect of over 70% in size
# An asterisk follows results filed as active; i = inactive; ? = inconclusive; . = no result given; [ ] = dose if it differs, or a comment. This is a sample that favours compounds with a hit; in the whole collection about 7.4% have one here. Unless noted, calls come from the whole dose curve; as a rule, active = well fitted curve in the direction sought with a large enough effect; inconclusive = small, poorly fitted or top-dose-only effect, or another doubt; inactive = no such curve, though single readings can be large; an effect the other way counts as inactive or inconclusive. Potency is the fitted concentration of half-maximal effect.
SMILES,FLuc inh-1,HEK293 tox,SNCA expr inhib,HEK293 viab,3T3 cytotox,NPR1 antag,FLuc SDR -ATP,FLuc SDR ATP,FLuc inh-2
O=C(NCC1CCCN(C(=O)N2CCCC2)C1)c1ccc(-c2ccccc2)cc1 (stereo not given),7.9µM*,?,-6%,-10%,?,-2%,19%,11%,?
O=C(NCc1cccs1)C1CCCN1c1nccc(Nc2ccccc2F)n1 (stereo not given),.,?,2%,-8%[12.5 µM],?,.,.,.,.
CC1=C[C@@H](CC#N)[C@H](C(C)C)C[C@H]1CC(=O)NCc1ccc(C(F)(F)F)cc1,i,-7%[172 µM],10%[87.6 µM],3%[87.6 µM],3%[174 µM],-16%[70.6 µM],.,.,.
Cc1nnc(CN(C)c2ccc(-c3nc(-c4cccc(Cl)c4)no3)cn2)o1,1.1µM*,?,57%,-4%,?,11µM*,17%,18%,5µM*
Nc1nccc(-c2c(-c3ccc(F)cc3)ncn2C2CCNCC2)n1,.,.,.,.,.,.,15%,8%,3%
O=C1CC(c2ccccc2)N(Cc2ccncc2)CCCN(S(=O)(=O)c2cccnc2)CCN1 (stereo not given),i,-23%,-27%,-2%,-26%,-3%,.,.,.
Cn1cccc1CN1CCCCC12Cc1ccccc1CNC2=O (stereo not given),.,?,-1%,-15%,?,.,.,.,.
COc1ccc(NC(=O)Nc2ccc(C)n(CC(=O)O)c2=O)cc1,4µM*,12%,?,-5%,i,-4%,11µM*,?,9.9µM*
CC(=O)NCCNC(=O)c1ccc2c(=O)n(CCc3ccccc3)c(=O)[nH]c2c1,.,.,86%,?,.,.,10%,14%,?
CCOc1ccccc1CNC(=O)C1CCN(C(=O)c2ncn3c2COC(c2ccccc2)C3)CC1 (stereo not given),4µM*,-5%,80%,9%,-21%,-12%,12%,2.2µM*,3.1µM*
O=C(NCc1ccccc1F)C1CCN(C(=O)c2ccc(-c3cncnc3)cc2)CC1,.,?,-3%,6%,?,.,.,.,.
CN(c1ccc(NC(=O)Nc2ccc(OC(F)(F)F)cc2)cc1)c1ccnc(Nc2cccc(S(N)(=O)=O)c2)n1,.,.,.,.,.,.,16%,9%,2%
COc1ccccc1Nc1cnc2ccc(-c3cccc(CO)c3)nn12,i,?,-8%[87.6 µM],?,?,?,.,.,.
Oc1cc(-c2nc3ccccc3s2)cc2c1OCCN(Cc1cccn1-c1ccccn1)C2,.,.,.,.,.,.,14%,11%,-19%
O=C(NCCc1ccccc1Cl)c1ccc2c(c1)nc1n2CCCCC1,.,.,-74%,-3%,.,.,3.9µM*,?,1.1µM*
c1ccc(-n2ncc3c(N4CCCCC4)ncnc32)cc1,.,.,.,.,.,.,3.5µM*,?,0.88µM*
CC(=O)N1CCn2c(nn(-c3ccc([N+](=O)[O-])cc3)c2=O)C1,i,?,10%[87.6 µM],24%[87.6 µM],-36%[138 µM],2%[70.6 µM],.,.,.
CCN(C(=O)CSc1nnc(-c2ccc(Cl)cc2)o1)c1ccccc1,.,.,15%,11%,.,.,.,.,.
Cc1cccc(C(=O)N2CCCN(c3cc(-c4ccc(Cl)cc4)[nH]n3)CC2)c1,i,?,-2%,-5%,?,-30%,.,.,.
COc1ccc(-c2cc(N3CCCC(NC(=O)c4cc(OC)cc(OC)c4)C3)n[nH]2)cc1 (stereo not given),5.6µM*,?,27%,-9%,?,-19%,25%,17%,?
OC1CN(Cc2ccc(-c3cnc4c(OCc5ccccc5)nccn34)cc2)C1,5µM*,?,70%[87.6 µM],-10%[87.6 µM],89µM*,-27%[70.6 µM],26%[49.3 µM],?,?
COc1ccc(NC(=O)N2CCc3c(C(=O)NCCN4CCCCCC4)cccc32)cc1,1.6µM*,?,?,-25%,-23%,10µM*,?,0.79µM*,0.56µM*
CCC(CC)C(=O)Nc1cccc(-c2nc3ccccc3s2)c1,.,.,100%,?,.,.,26%,7%,?
COc1ccc(-c2noc(Nc3cc(OC)cc(OC)c3)n2)cc1,?,?,9%,-20%,?,-17%,.,.,.
Cc1ccc([S+](=O)([O-])N2CCC(N3C(=O)c4c(c(C)nn4-c4ccccc4)C3C)C2)cc1 (stereo not given),.,?,.,.,-27%,.,.,.,.
SMILES,FLuc inh-1,HEK293 tox,SNCA expr inhib,HEK293 viab,3T3 cytotox,NPR1 antag,FLuc SDR -ATP,FLuc SDR ATP,FLuc inh-2
CCCCNc1nc(N)c2[nH]c(=O)n(Cc3ccc(OCCN(C)C)nc3)c2n1,.,.,.,1%,.,.,11%,8%,-5%
Cc1ccc(-n2ncc3c(N4CCCC(C)C4)ncnc32)c(C)c1 (stereo not given),.,.,.,.,.,.,29%,20%,11µM*
CCc1cccc(NC(=O)c2cc(-c3ccc[nH]3)n[nH]2)c1,8.9µM*,-5%,32%,4%,-14%,2%,12%,8%,?
COc1ccc(C(=O)N2CCc3ccc(C(=O)Nc4ccc5c(c4)OCCO5)cc32)cc1,3.2µM*,?,?,?,?,?,30%,?,5.6µM*
O=S(=O)(c1cccc(Cl)c1)n1c(/C=C/c2ccccc2Cl)nc2ccccc21,.,.,?,-23%,.,.,1.6µM*,?,0.18µM*
CC(=O)N[C@@H]1C=C[C@@H](c2c(C)nn(-c3ccc(C(C)(C)C)cc3)c2C)C1,14µM*,?,76%[87.6 µM],-27%[87.6 µM],50µM*,?,17%[49.3 µM],18%[49.3 µM],?
Cn1nc(-c2cccc(F)c2)c(N2CCCCC2)c1NC(=O)Nc1ccccc1,.,?,?,-18%,28µM*,.,.,.,.
O=C(O)C1CN(Cc2ccc(-c3nc4cc(Cc5ccccc5F)ccc4s3)c(F)c2)C1,.,.,.,2%[12.5 µM],.,.,15%[5.62 µM],9%[5.62 µM],4%[5.62 µM]
COCCNC(=O)c1cc(-c2ccc(OC)cc2)nc2c1cnn2C,.,?,-2%,-2%,?,.,.,.,.

# Screens as filed in PubChem BioAssay.
